These results are taken from article PMC5913336, “True equilibrium measurement of transcription factor-DNA binding affinities using automated polarization microscopy”.

The assay deals with Oc (Drosophila melanogaster, UniProt P22810 52-141). Briefly: FP; 33 mM phosphate pH 7.0, 90 mM NaCl, 0.01% Tween 20, 0.1 mM DTT, 0.5% agarose; room temperature. The conditions noted are these: tags: N-GST (pGEX-6P-1, kept); dsDNA, one strand shown.
Sequence of Oc (P22810 52-141): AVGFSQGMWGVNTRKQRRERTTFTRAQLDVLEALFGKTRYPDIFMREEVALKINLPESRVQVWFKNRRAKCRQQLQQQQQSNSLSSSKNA
For AGTTAATCCGCT, the binding signal was 1.09 Kd / Kd of best base at the position.

As for AGTGAATCCCCT, the binding signal is 176 Kd / Kd of best base at the position.

AGTTAAGCCCCT: the binding signal is 18 Kd / Kd of best base at the position.

AGTTAATCCCGT: the binding signal is 1.2 Kd / Kd of best base at the position.

As for AGTTAATCCCTT, the binding signal is 1.11 Kd / Kd of best base at the position.

As for AGTTAATGCCCT, the binding signal is 140 Kd / Kd of best base at the position.

Regarding AGATAATCCCCT, the binding signal was 183 Kd / Kd of best base at the position.

Consider AGTTATTCCCCT, for which the binding signal is 16.4 Kd / Kd of best base at the position.

For the sequence AGTTAGTCCCCT, the binding signal was 6.2 Kd / Kd of best base at the position.

CGTTAATCCCCT: the binding signal was 2.09 Kd / Kd of best base at the position.

In the case of TGTTAATCCCCT, the binding signal is 3.64 Kd / Kd of best base at the position.

As to AGCTAATCCCCT, the binding signal is 2.31 Kd / Kd of best base at the position.

Take AGTCAATCCCCT: the binding signal was 340 Kd / Kd of best base at the position.

Take ATTTAATCCCCT: the binding signal was 2.15 Kd / Kd of best base at the position.

As for AGTTAATCCTCT, the binding signal is 1.44 Kd / Kd of best base at the position.

Broadly, the Kd is the constant that tells how readily two partners part at equilibrium. AGTTAATCCCCT came in with a Kd of around 3.8 nM.

Regarding AGTTAATCACCT, the binding signal was 7.07 Kd / Kd of best base at the position.

Regarding GGTTAATCCCCT, the binding signal is 1.35 Kd / Kd of best base at the position.

AGTAAATCCCCT: the binding signal is 19.8 Kd / Kd of best base at the position.

Regarding AGGTAATCCCCT, the binding signal was 3.1 Kd / Kd of best base at the position.

In the case of AGTTAAACCCCT, the binding signal is 93.6 Kd / Kd of best base at the position.

Consider AGTTGATCCCCT, for which the binding signal was 15.1 Kd / Kd of best base at the position.

Take AGTTAATCTCCT: the binding signal is 3.07 Kd / Kd of best base at the position.

As for AGTTAACCCCCT, the binding signal was 60 Kd / Kd of best base at the position.

For AGTTAATCCCCC, the binding signal is 1.11 Kd / Kd of best base at the position.

Consider AGTTTATCCCCT, for which the binding signal was 1.7 Kd / Kd of best base at the position.

ACTTAATCCCCT: the binding signal was 1.03 Kd / Kd of best base at the position.

On to AATTAATCCCCT, for which the binding signal was 2.08 Kd / Kd of best base at the position.

On to AGTTAATCCCCG, for which the binding signal is 1.11 Kd / Kd of best base at the position.

In the case of AGTTAATCCACT, the binding signal is 1.54 Kd / Kd of best base at the position.

As for AGTTAATTCCCT, the binding signal was 123 Kd / Kd of best base at the position.

For the sequence AGTTACTCCCCT, the binding signal is 12 Kd / Kd of best base at the position.

On to AGTTCATCCCCT, for which the binding signal was 177 Kd / Kd of best base at the position.

Turning to AGTTAATCCCAT, the binding signal is 1.11 Kd / Kd of best base at the position.

As for AGTTAATCCCCA, the binding signal is 1.11 Kd / Kd of best base at the position.

AGTTAATACCCT: the binding signal is 251 Kd / Kd of best base at the position.

Regarding AGTTAATCGCCT, the binding signal was 6.1 Kd / Kd of best base at the position.
